Bioassay records as filed in PubChem.
An excerpt weighted towards active compounds, which were near 12% of everything screened.
Shiga toxin inh: blocks Shiga toxin action in Vero cells | Vero cells, Shiga toxin protein synthesis inhibition reporter | inhibition, % at 38.7 µM | 290,000 compounds, 9.2% hits | AID 2315; in the data active means inhibition mostly above about 28%, no sharp cut-off; inactive means mostly below about 43%; further: 0% is about no effect
CHX counter: counter-screen for Shiga toxin inhibitors: cycloheximide protein synthesis inhibition. cell reporter, cycloheximide protein synthesis inhibition counterscreen. max response, %. 300,000 compounds, 12% hits; in the data active means max response mostly above about 13%, no sharp cut-off; inactive means mostly below about 14%; further: read at 38.3 µM for the half of the compounds with a filed dose; 0% is about no effect
NS1 inh: blocks influenza NS1 protein function; Potency, µM (top dose mostly 46.1 µM), without a hit: at the top dose activity, positive = more growth; AID 2326; 270,000 compounds, 0.4% hits; further: potency means the concentration at half of the fitted maximal effect; actives are rising curves; nearly all actives have a fitted effect of over 50% in size
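Read-out: OD600 growth recovery of NS1-expressing budding yeast. Cells grown overnight at 30C in -URA glucose medium, washed, resuspended and diluted 1:100 in 2% galactose assay medium, pH 6.0. Same strain lacking NS1 served as positive control.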
SARS PLP yeast: inhibitors of SARS-CoV papain-like protease in yeast; S. cerevisiae expressing SARS-CoV PLpro, growth rescue; Potency, µM (titrated, usually from 32.9 µM), inactives show at the top dose activity, positive = growth rescue, hits mostly activators; 330,000 compounds, 0.19% hits; further: potency means the concentration at half of the fitted maximal effect; 0% is about no effect; nearly all actives have a fitted effect of over 55% in size
An asterisk follows results filed as active; ? = inconclusive; / = no result shown; + = active, no number. Unless noted, the call rests on the fitted dose curve.

SMILES	Shiga toxin inh	CHX counter	NS1 inh	SARS PLP yeast
COc1cccc(O[C@@H]2O[C@@H]3COC(C)(C)O[C@H]3[C@H](O)[C@H]2NC(C)=O)c1	43	-4	10%	-13%
CC(C)c1ccc(/C=N/N2CCN(c3ccccn3)CC2)cc1	43*	21*	-2%	0%
O=C(CN(c1ccccc1)S(=O)(=O)c1ccccc1)N/N=C/c1ccco1	-8	-2	-8%	-21%
O=C(c1cc(-c2cccs2)on1)N1CCCc2ccccc21	73*	39*	-107%	-17%
O=C(N/N=C/c1ccc(-c2cccc(C(F)(F)F)c2)o1)c1ccccc1Br	74*	11*	7%	-8%
Cc1ccc(NC(=O)/C=C/c2cccc([N+](=O)[O-])c2)nc1	-5	-2	/	1%
C/C(=N\NC(=O)c1ccccc1O)c1ccc(NC(=O)c2ccccc2)cc1	69*	38*	-29%	-8%
Clc1ccc(CN2CCN(c3ncccn3)CC2)c(Cl)c1	14	7	-19%	5%
COc1ccc(NC(=O)C#Cc2ccccc2)cc1	86*	55*	-78%	-15%
O=C1c2ccsc2SCCN1Cc1cccc(F)c1	-5	-4	-6%	0%
CC(=O)Nc1ccc(-c2csc(Nc3ncccn3)n2)cc1	81*	33*	6%	0%
CC(=O)Nc1ccc(-c2csc(-c3cccnc3)n2)cc1	111*	72*	12%	-4%
Fc1ccc(CNc2ncccn2)cc1	20	7	-3%	0%
C=CCCCCCCCCC(=O)NNC1=CC(=O)CC(C)(C)C1	-15	-3	24%	3%
O=C(Cc1ccc([N+](=O)[O-])cc1)OCc1c(F)cccc1Cl	56	17*	-10%	6%
CCn1c(=O)c(C(=O)Nc2ccccc2S(N)(=O)=O)c(O)c2ccccc21	45	12*	-7%	7%
Nc1ccc(C(=O)N2CCN(S(=O)(=O)c3ccc4c(c3)OCCCO4)CC2)cc1[N+](=O)[O-]	/	/	/	-2%
O=C(NCCCn1ccnc1)C1CCCN(S(=O)(=O)c2ccc(F)cc2)C1 (stereo not given)	-18	0	11%	1%
CCCn1c(=O)c2ccccc2n2c(SCc3nc4ccccc4s3)nnc12	142*	31*	-1%	3%
O=C(NC(=S)Nc1ccccc1Br)c1ccco1	99*	54*	-26%	0%
CCCn1nnc(NC(=O)c2ccc(-c3cccc(Cl)c3)o2)n1	140*	41*	-77%	-4%
COC(=O)/C(=C\C(=O)c1ccccc1)Nc1ccc(OC)cc1	58*	50*	-6%	0%
S=C(Nc1ccc2nsnc2c1)N1CCCCC1	42*	11*	8%	1%
CCCn1nnc(NC(=O)c2ccc3c(c2)OCO3)n1	89*	54*	7%	1%
CCC(=O)Nc1nc(CC(=O)Nc2ccccc2)cs1	-12	-8	-3%	-1%
SMILES	Shiga toxin inh	CHX counter	NS1 inh	SARS PLP yeast
CCCCC(=O)Nc1nc2ccc(C(=O)OC)cc2s1	97*	27*	/	-7%
O=C1NC(=O)/C(=C/c2cccc3ccccc23)S1	16	17*	-164%	-18%
Cc1cc(C(F)(F)F)nn1CC(=O)Nc1ccc2c(c1)OCO2	-31	1	2%	0%
O=C(COc1ccccc1Br)Nc1ccccc1C(F)(F)F	61*	23*	-5%	0%
CC(C)C(=O)Nc1nnc(NC(=S)Nc2ccccc2)s1	68*	34*	/	2%
C=CCOc1ccc(CNn2c(C)n[nH]c2=S)cc1OC	55*	28*	20%	3%
O=C(Nc1nc2c(F)cc(F)cc2s1)c1ccccn1	95*	35*	/	0%
COc1ccc(NC(=O)c2cnn(-c3ccccc3)c2C)cc1OC	80*	39*	-23%	-8%
COc1ccc(-c2oc3ccc(N4CCOCC4)cc3c2/C=C/c2ccc(OC)c(OC)c2)cc1	30*	12*	11%	-3%
CCC(=O)Nc1ccc2c(c1)ncn2-c1ccccc1C	14	-3	-1%	0%
CC1=C([N+](=O)[O-])C(c2ccccc2Cl)NC(=O)N1C (stereo not given)	/	-3	6%	9%
CC[C@H](C)[C@H](NC(=O)[C@H](Cc1ccc(O)cc1)NC(=O)[C@@H](NC(=O)[C@H](CCCN=C(N)N)NC(=O)[C@@H](N)CC(=O)O)C(C)C)C(=O)N[C@@H](Cc1cnc[nH]1)C(=O)N1CCC[C@H]1C(=O)N[C@@H](Cc1ccccc1)C(=O)N[C@@H](Cc1cnc[nH]1)C(=O)N[C@@H](CC(C)C)C(=O)O	-8	2	/	/
Cc1ccc(S(=O)(=O)Oc2cc(N)c3c(n2)CCC3)cc1	5	-2	?	5%
Cc1ccccc1CSCc1ccc(C(=O)NCCCN2CCOCC2)o1	-7	-4	/	-3%
CC(=O)Nc1ccc(-n2c(C)ccc2-c2ccccc2)cc1	-5	-4	-7%	-7%
CC(/C=C/c1ccccc1)=N\NC(=S)NC(C)C	99*	82*	16%	-2%
O=C(NCc1ccco1)c1cccc(Br)c1	/	-1	2%	-3%
NC(=NCc1ccc(Cl)c(Cl)c1)NC(=O)c1nc(Cl)c(N)nc1N	/	/	-1%	/
O=C(c1cc(COc2ccc(F)cc2Cl)on1)N1CCCCC1c1cccnc1 (stereo not given)	38*	25*	-16%	-10%
O=C(COc1cc2oc(=O)c3c(c2cc1Cl)CCC3)NCCCn1ccnc1	-1	-4	5%	6%
Cc1ccc(/C=C(\CCC(=O)O)c2nc3ccccc3s2)cc1[N+](=O)[O-]	15	3	-11%	-27%
Cc1c(C(=O)N2CCC[C@H]2CO)oc2c(F)cccc12	36*	24*	9%	3%
Clc1ccc(COc2ccccn2)cc1Cl	-13	-3	-9%	1%
O=C(Cn1cc(C(F)(F)F)ccc1=O)Nc1ccccc1	44*	12*	5%	-1%
O=C(CCSc1ccccc1)Nc1nccs1	36	19*	-7%	7%
SMILES	Shiga toxin inh	CHX counter	NS1 inh	SARS PLP yeast
COc1ccc(NC(=O)CS(=O)(=O)Cc2nc(-c3ccc(C)cc3)oc2C)cc1	-1	-1	-6%	?
CCOC(=O)c1sc2nc(SCC#N)n(CCCN3CCCC3=O)c(=O)c2c1C	-9	7	2%	0%
Cc1csc(NC(=O)c2cnc3ccccc3n2)n1	22	8.4*	3%	-1%
CC(=O)Nc1nc2cc3c(cc2s1)OCO3	96*	31*	-55%	4%
Nc1cccnc1Oc1ccc(F)cc1F	-3	1	1%	1%
CCCOc1ccc(-c2nnc(N)s2)cc1	105*	40*	-10%	-7%
C=CCn1c(SCC(=O)Nc2cccc(S(N)(=O)=O)c2)nc2sc(C)c(C)c2c1=O	/	/	/	5%
CC1(C)CC(=O)c2cnc(NCc3ccco3)nc2C1	-1	14*	3%	-1%
COc1ccc(OC)c2sc(NNC(=O)COc3ccccc3)nc12	-6	8	/	0%
Cc1ccc(NC(=O)/C(CN(C)C)=N\O)cc1	62*	27*	-6%	4%
C[C@H](CN(C)C)C(=O)c1ccccc1C(=O)O	/	/	-1%	/
CCOc1ccc(NC(=O)CN(C)C(=O)C2CCN(C(=O)c3ccc(Cl)cc3)CC2)cc1OCC	/	/	/	-12%
